# Source: PubChem BioAssay AID1852 (Sanford-Burnham Center for Chemical Genomics, 2009)
# The campaign covered roughly 2,500 compounds. About 1,100 (44%) were called active. The set was probably picked from earlier hits. Some of the results follow. Unmarked numbers belong to inactive results.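 Rule for the calls: active = inhibition above 50% at 4 µM in the single-point screen; inactive = inhibition of 50% or less.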
# Assay: blockers of TNF-a NF-kB luciferase induction – cell-based, HEK293T NF-kB-Luc, luminescence, selectivity assay for NOD1/NOD2 signaling inhibitor project, primary screen (AID 1852)
# Details: TNF-a induced, 14 h, at 4 µM, active compounds read high
row,Structure (SMILES),inhibition
1,O=c1cc(-c2ccccc2)nc2c(-c3ccccc3)c(C(F)(F)F)[nH]n12,73.9% (active)
2,CCc1cccc(NC(=O)C2CCCN(S(=O)(=O)c3cccs3)C2)c1 (stereo not drawn),18.2%
3,CCN(CC)S(=O)(=O)c1cccc(-n2c(O)c(C=Nc3ccccc3C(=O)O)c3ccccc3c2=O)c1,70.1% (active)
4,COc1ccc(NS(=O)(=O)c2cccc(NC(=O)c3ccc(Cl)nc3)c2)cc1,42%
5,O=C(CCl)Nc1ccccc1C(=O)Nc1ccc2c(c1)OCO2,10.4%
6,O=C(Nc1ccc(N2CCN(C(=O)c3ccccc3)CC2)cc1)c1ccc([N+](=O)[O-])o1,25.2%
7,CCn1ccnc1CN1CCCC(C(=O)c2ccc3cc(OC)ccc3c2)C1 (stereo not drawn),39.3%
8,COc1cccc2cc(C(=O)C3=C(O)C(=O)N(c4cc(C)on4)C3c3cccs3)oc12 (stereo not drawn),-0.9%
9,CC(=O)NC(c1ccc(C)cc1)c1cc([N+](=O)[O-])c2cccnc2c1O (stereo not drawn),76.4% (active)
10,COc1ccc(-c2nc(NC(C)=O)sc2-c2ccccc2)cc1,58.1% (active)
11,Cc1csc2ncnc(N3CCN(C(=S)Nc4ccc(F)cc4F)CC3)c12,66.9% (active)
12,C=CCSc1nsc(NC(=O)Nc2ccc(F)cc2)n1,43.4%
13,O=[N+]([O-])c1ccc(Sc2nccn2Cc2ccccc2)c([N+](=O)[O-])c1,-0.6%
14,CC(=O)Nc1ccc(N/C=C/C(=O)c2ccc(C)cc2)cc1,-16.4%
15,COc1ccc(S(=O)(=O)NCC2CCCN(Cc3cccnc3)C2)cc1 (stereo not drawn),-9.5%
16,Cc1cc(C)c(C(=O)/C=C/c2ccc(C(C)C)cc2)c(=O)[nH]1,72.7% (active)
17,COc1cccc(/C=C/C(=O)c2ccc(NS(=O)(=O)c3ccc(C)cc3)cc2)c1,4.1%
18,O=C(CSc1n[nH]c(-c2ccccn2)n1)Nc1cccc(Cl)c1,81.4% (active)
19,COc1cc(/C=C/[N+](=O)[O-])ccc1OCc1cccc(C(=O)O)c1,46%
20,Cn1c(-c2ccccc2)c(C(=O)CCl)c2ccccc21,76.3% (active)

row,Structure (SMILES),inhibition
1,O=C(Nc1nc(-c2ccccn2)cs1)Nc1ccc(F)cc1F,82.1% (active)
2,CCCCCCc1cc2cc(-c3nnc(-c4ccccc4OC)o3)c(=O)oc2cc1O,-7.1%
3,O=C(c1ccc(S(=O)(=O)Cc2cc(F)ccc2F)c([N+](=O)[O-])c1)N1CCCCC1,-1.2%
4,Cc1nc2ccc(NC(=O)c3cccc(S(=O)(=O)N(C)c4ccccc4)c3)cc2s1,53.4% (active)
5,C=CCn1c(O)c(N=NC(=S)Nc2ccc(OC)cc2)c2ccccc21,96.3% (active)
6,COc1ccc(N2CCN(C(=O)c3ccc(CNS(=O)(=O)c4ccc(C)cc4)cc3)CC2)cc1,35.1%
7,COc1ccc(C2CC(c3cccs3)=NN2C(=O)CCl)cc1OC (stereo not drawn),47.4%
8,Cc1ccc(-c2csc(NC(=O)c3ccc4c(=O)n5c(nc4c3)CCCCC5)n2)cc1,97.1% (active)
9,Cc1cccc(N(Cc2cc(=O)[nH]c3ccccc23)C(=O)CCl)c1,78.4% (active)
10,CC(=O)NC(c1ccccc1)c1cc([N+](=O)[O-])c2cccnc2c1O (stereo not drawn),99.5% (active)
11,Cc1cc(C(=O)CCl)c(C)n1CCc1ccccc1,47.1%
12,COCCCN(C(=O)Cc1ccc(Cl)c(Cl)c1)c1c(N)n(Cc2ccccc2)c(=O)[nH]c1=O,7.8%
13,COc1ccc(-c2c(C(F)(F)F)[nH]n3c(=O)cc(-c4ccccc4)nc23)cc1,55.7% (active)
14,COc1ccccc1C(=O)Nc1nc2ccccc2s1,65.3% (active)
15,CCC(C)c1ccc(C(C)NC(=S)NC2CCCCC2)cc1 (stereo not drawn),21.1%
16,O=C(Nc1ccc(Cl)c(S(=O)(=O)N2CCOCC2)c1)c1ccc(OCC2CCCO2)cc1 (stereo not drawn),94.7% (active)
17,O=C(Nc1nnc(-c2ccccc2Cl)o1)c1ccc(S(=O)(=O)N2CCCCCC2)cc1,93.9% (active)
18,Cc1ccc(-n2[nH]c3c4c(ccc3c2=O)C(=O)c2ccccc2C4=O)cc1,99.4% (active)
19,Cc1c(-c2ccccc2)oc2c(C(=O)N3CCN(c4ccc([N+](=O)[O-])cc4)CC3)cccc2c1=O,60.9% (active)
20,CCOC(=O)CC1CCCCN1C(=O)c1cc(COc2cccc3cnccc23)on1 (stereo not drawn),60.8% (active)

row,Structure (SMILES),inhibition
1,C=CCn1c(SCC(=O)Nc2sccc2C(N)=O)nc2sc(CC)cc2c1=O,44.9%
2,O=C(Nc1nc(-c2ccccc2)cs1)C1CCCN(S(=O)(=O)c2ccccc2)C1 (stereo not drawn),87.9% (active)
3,COC(=O)c1ccccc1NC1=C/C(=N\S(=O)(=O)c2cccs2)c2ccccc2C1=O,99.7% (active)
4,CCCS(=O)(=O)c1cnc(C2COc3ccccc3O2)nc1N (stereo not drawn),48.4%
5,COc1ccc(C2=Nn3c([n+](C)c4ccccc43)SC2)cc1,32.8%
6,CCC(C)Cn1c(C(C)C)nc2ccccc21 (stereo not drawn),-3%
7,CC1(C)C=C2[C@H]3CC[C@@H]4[C@@]5(C)CCC(=O)C(C)(C)[C@@H]5CC[C@@]4(C)[C@]3(C)CC[C@@]2(C(=O)O)CC1,1.3%
8,O=C(Nc1ccc(N2CCN(c3ncccc3C(F)(F)F)CC2)nc1)c1cccs1,64.1% (active)
9,CN(C)c1cc[n+](CC(=O)c2ccc(-c3ccccc3)cc2)cc1,47.3%
10,O=C(NNC1=C(C(=O)C(F)(F)F)CCC1)c1ccccc1O,15%
11,CCC(=O)N1c2ccc(S(=O)(=O)N3CCN(c4ccc([N+](=O)[O-])cc4)CC3)cc2CC1C (stereo not drawn),26.6%
12,Cc1c(O)ccc2c(-c3ccccc3)cc(=O)oc12,30.3%
13,Cc1ccc(C(=O)CN2C(=O)c3ccccc3S2(=O)=O)cc1,85.1% (active)
14,COc1ccc(NS(=O)(=O)c2ccc3c(c2)NC(=O)C(C)S3)cc1 (stereo not drawn),9.8%
15,O=C(Nc1nc2cc3c(cc2s1)OCCO3)C1=COCCO1,22.7%
16,O=C(Sc1cccc2cccnc12)c1ccccc1Br,105% (active)
17,CS(=O)(=O)C1=NN2C(=N)/C(=C\c3ccc(OCCOc4ccccc4)cc3)C(=O)N=C2S1,-28.3%
18,Oc1ccc(N=Nc2ccccc2C(F)(F)F)c2cccnc12,20.4%
